# Measured values reported in the supplement of paper PMC3334620.
# In all, about 33,000 sequences were measured (“E-score (-0.5 to 0.5)”: median about -0.017, highest 2% from about 0.3 on). The list comes from a sample in which the highest values are over-represented; it also holds similar and randomly drawn sequences.
# Molecular target: T1, Sut1 (UniProt P53032)
# T1 sequence: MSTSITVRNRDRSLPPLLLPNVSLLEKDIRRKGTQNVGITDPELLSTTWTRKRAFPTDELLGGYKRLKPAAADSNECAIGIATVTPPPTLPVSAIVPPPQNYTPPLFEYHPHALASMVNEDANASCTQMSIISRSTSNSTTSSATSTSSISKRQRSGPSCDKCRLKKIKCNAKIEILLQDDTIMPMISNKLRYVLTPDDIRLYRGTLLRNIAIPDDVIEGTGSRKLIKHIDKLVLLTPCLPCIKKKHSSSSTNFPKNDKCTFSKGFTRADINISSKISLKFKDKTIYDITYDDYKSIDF
# Experiment: PBM E-score (8-mer binding enrichment) (E-score (-0.5 to 0.5)); higher = stronger / more preferred TF binding
# Conditions: protein concentration: 200 nM; construct: GST-full length
# How it was run: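 E-scores (a modified Wilcoxon-Mann-Whitney statistic) were assigned by the Universal PBM Analysis Suite to every ungapped eight-base word pooled with its reverse complement. The input came from universal all-10-mer Agilent arrays made double-stranded by primer extension and probed with GST-tagged yeast transcription factors at about 100-200 nM. Fluorescent anti-GST detected bound protein, and masliner normalised the scans.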
row,Sequence,PBM E-score
1,GACAACGC,-0.0716
2,ATGATTTC,0.299
3,ATCCGGCG,-0.00912
4,CCTCCGCG,-0.0947
5,ACGGACCT,0.339
6,GCTTCGCA,-0.197
7,AATTTAAC,0.255
8,CTGACATC,0.0186
9,AACCGGAT,0.222
10,CAGGAGTC,0.0824
11,AACCAACC,-0.178
12,ACTCTCCG,0.27
13,AATCTGGT,0.047
14,ACACTGGT,-0.102
15,CGGGTTGA,-0.223
16,AATAGCTG,0.0185
17,AGCATTGA,-0.0961
18,CCCCGGGA,-0.0206
19,AACCCCCG,-0.193
20,GTAACGCA,0.021
21,CACCCTAC,-0.161
22,GCTCGGAA,0.165
23,AGAGGGGG,-0.322

row,Sequence,PBM E-score
1,AGGTCGGA,0.316
2,AATTGCAG,0.0512
3,ATTGTATA,0.311
4,AACTAGAG,0.0891
5,AGAGCGGG,-0.0998
6,GGTCGAAA,-0.14
7,CTAATTTA,0.175
8,GTCCGCGA,0.347
9,AAGAAATA,0.177
10,CTTCTGGA,-0.0307
11,GCAGAGGA,-0.102
12,AGTACTCG,0.0601
13,GGCTCCCC,-0.226
14,ACAGTCAA,-0.0644
15,GCGGAGTA,0.458
16,GAAAAACA,0.125
17,CTTGGGGC,-0.245
18,AACAAGTT,0.132
19,ATCCTCCA,-0.0869
20,CCTCGGAG,0.446
21,CTCCGCAC,0.306
22,GGGAGCTA,-0.176
23,CTCCGATC,0.38

row,Sequence,PBM E-score
1,CCCCAATC,-0.327
2,GCTAGGGA,-0.308
3,CGCGCCTC,0.0917
4,AGTGAACA,0.0388
5,TATGCTGA,0.175
6,CGAGGTCA,-0.0467
7,AGTCTCCA,-0.229
8,CTCAGGAC,-0.127
9,CGCCGGGA,-0.203
10,CATGTCCC,-0.1
11,CAGTCCGG,0.353
12,ATCAGTTA,0.204
13,ATCGGAAA,0.302
14,CTCCGTTC,0.32
15,CCCAAGGC,-0.0767
16,ACTCGGTG,-0.0621
17,AGGAGAAC,-0.0513
18,AGCACGCG,0.0217
19,AATTTAAT,0.317
20,AAGTCCGT,0.487
21,GCCTAGGA,-0.122
22,AGACTCCT,-0.142
23,ACCCAGAC,-0.0554

row,Sequence,PBM E-score
1,GGGAGACC,-0.235
2,CCAGCTGG,-0.188
3,CCGGAGCC,0.396
4,ACGCCTCG,-0.115
5,GGAGGTGA,0.0437
6,TCCCGGAA,0.228
7,CAGAAGGG,-0.238
8,GACCCGTC,-0.239
9,GGACATCC,0.0309
10,ATACAATC,0.236
11,GTAATCGA,0.0961
12,ATGAGTCA,-0.0351
13,CCGGAGCA,0.307
14,AGTCAGCA,-0.0199
15,CAAAATTC,0.308
16,ATTCATAA,0.127
17,GCGCAAGC,-0.234
18,GCGATCCA,-0.121
19,CACCGTAC,0.0478
20,ATTTTCGG,0.345
21,AATCTCTG,-0.129
22,GGACGGAC,0.285
23,ATTAATTA,0.188

row,Sequence,PBM E-score
1,AGAAAAAG,0.138
2,ATATTATA,0.249
3,ATATGAGG,-0.0891
4,GCGGAACA,-0.11
5,GTAACGGA,0.329
6,CTCGGACA,0.354
7,AGCCTACG,-0.109
8,ATTACTCA,0.162
9,TATGAACA,0.0917
10,CATCGGAA,0.269
11,GACTCGCA,-0.0641
12,AGGGCCCG,-0.184
13,GGGCGAAA,0.0444
14,AGTCCGCC,0.375
15,TACTATAA,0.306
16,TGAGTAAA,0.0705
17,AATCGGCA,0.107
18,AGAGTTTA,0.27
19,CAATTATA,0.164
20,CTCCGTCC,0.307
21,TCTAATAA,0.173
22,CCGGATAA,0.285
23,AGAACAGC,-0.0298

row,Sequence,PBM E-score
1,AGGAGCTC,-0.18
2,GGGTTAAC,0.0764
3,AAATTTCA,0.00137
4,ATCAGATG,-0.0902
5,AGTACTCC,0.325
6,ATCCGGGA,0.0768
7,GCCCGGAA,0.244
8,GATACTAA,0.141
9,AGTGGCGA,0.0883
10,CGAGTCCG,0.426
11,AGGACCTA,-0.0435
12,CCTCAAGA,-0.113
13,AGAAAGCT,0.126
14,GGATCAGA,-0.0639
15,CTCATTAA,0.119
16,CAAGGAGA,0.0606
17,ATCCGTCC,-0.0115
18,CGGAGCTC,0.414
19,CAGTTGTA,0.00162
20,AAAATTAA,0.221
